From PubChem BioAssay AID2284339 (EPA ToxCast)
Where “and” joins values, the source holds several entries; their conditions need not be identical. Identical values can stand only once. Calls of active or inactive are those of the source. Rule for the calls: active = hit-call score of the fitted dose curve at least 0.9, where 1 is the maximum; inactive = score below 0.9.

Test system: NCBI gene 100038242
Assay: CCTE_GLTED_xDIO3: CCTE's Xenopus Iodothyronine Deiodinase Type 3 (xDIO3) Inhibition Assay, Great Lakes Toxicology and Ecology Division (GLTED) Lab
Experimental: CCTE_GLTED_xDIO3 is a cell-free, single-readout assay designed to test the inhibitory activity of chemicals toward Xenopus (frog) iodothyronine Deiodinase Type 3 (DIO3) enzyme. Enzyme is incubated in presence of test chemical for 3 hours during which uninhibited enzyme liberates free iodide from substrate. Free iodide is measured in a second step using the Sandell-Kolthoff method.CCTE_GLTED_xDIO3 is the assay component measured from the CCTE_GLTED_xDIO assay. It is designed to make measurements of enzyme activity, a form of enzyme reporter, as detected with absorbance signals by spectrophotometry.Data from the assay component CCTE_GLTED_xDIO3 was analyzed at the assay endpoint CCTE_GLTED_xDIO3 in the positive analysis fitting direction relative to DMSO as the negative control and baseline of activity. Using a type of enzyme reporter, loss-of-signal activity can be used to understand deiodinase Type 3 activity. To generalize the intended target to other relatable targets, this assay endpoint is annotated to the 'deiodinase' intended target family, where the subfamily is 'deiodinase Type 3'.
[…]

Row | SMILES | AC50
1 | O=C(O)C(F)(F)C(F)(F)C(F)(F)C(F)(F)C(F)(F)C(F)(F)C(F)(F)C(F)(F)C(F)(F)C(F)(F)F | 27.7 µM (active)
2 | C=CC(=O)OCC(F)(F)C(F)F | 19.8 µM (active)
3 | O=S(=O)(O)C(F)(F)C(F)(F)C(F)(F)C(F)(F)C(F)(F)C(F)(F)C(F)(F)C(F)(F)F | 142 µM (active) and 160 µM (active)
4 | O=C(O)C(F)(F)C(F)(F)C(F)(F)C(F)(F)C(F)(F)C(F)(F)C(F)(F)C(F)(F)C(F)(F)F | 147 µM (active)
5 | COC(=O)C(F)(F)C(F)(F)OC(F)(C(F)(F)F)C(F)(F)OC(F)=C(F)F (stereo not given) | 7.65 µM (active)
